# Test results reported in ChEMBL document CHEMBL3988442, “University of Dundee, Small-Polar-MMV Screening Library” (2021).
# The campaign covered roughly 48,000 compounds. About 13,000 (27%) showed an effect of 50% or more. This is one part of the list.
# System: Wolbachia pipientis
# Assay: Anti-Wolbachia Cell-Based Screen
# Type: functional
# Design: scale not given: in the data most compounds retested in dose-response had high values
# Conditions: 5 µM
row,SMILES,Percent Effect
1,CC(C1CCN(Cc2ccc(OC(F)F)cc2)CC1)N1CCOCC1 (stereo unspecified),6.94%
2,NC(=O)CN1CC(O)c2ccccc2S1(=O)=O (stereo unspecified),96.32%
3,CNC(=O)CN1CCOCC2(CCCN(Cc3ccc(F)cc3)C2)C1.O=C(O)C(F)(F)F.O=C(O)C(F)(F)F (stereo unspecified),113%
4,COc1ccc(Cc2ncc3c(n2)CN(C(=O)CO)C3)cc1,-17.5%
5,Cc1cc(-n2cncn2)ccc1C(=O)Nc1ccc(N2CCCC2)cn1,-10.21%
6,CNc1cccc(C2CCCN(C(=O)c3cncs3)C2)n1 (stereo unspecified),121.7%
7,CCn1c(C2CCNCC2)nn(CCCc2ccccc2)c1=O,0.4782%
8,Cc1ccc(F)c2c1N(C(=O)Cc1c(C)nn(C)c1C)CCC2,55.91%
9,COc1cc(N2CCN(Cc3ccsc3)C(CCO)C2)nc(N)n1 (stereo unspecified),10.71%
10,CCNc1ncc(C(=O)NCc2csc(C)n2)cn1,-20.21%
11,O=S1(=O)COCCN1Cc1ccc(Cl)c(Cl)c1,174.3%
12,CC(C)(C)CC(=O)NCC(=O)NCC(O)c1ccc2ccccc2c1 (stereo unspecified),2.35%
13,CC(C(=O)N1CCn2cncc2C1)N1CCCC1 (stereo unspecified),4.282%
14,O=C(c1cnc(NCC2CCCO2)c(Cl)c1)N1CCOCC1 (stereo unspecified),2.383%
15,Cc1occc1C(=O)NCC(=O)NCCOc1ccc2c(c1)CCC2,29.83%
16,CNS(=O)(=O)c1ccc(CN2CCCN(c3ccccc3)CC2)cc1,23.15%
17,CC(C)CS(=O)(=O)Nc1ccc([C@H]2OCC(=O)N[C@@H]2CO)cc1,-5.323%
18,COc1ccccc1-n1cc(C(=O)NCCCn2nc(C)nc2C)cn1,95.25%
19,COC(=O)c1cccc(-c2nc(CC3CCN(C)CC3)no2)c1,-1.18%
20,O=C(CCN1CCOCC1)N1CCC(Cc2ccc(CO)cc2)C1 (stereo unspecified),-13.67%
21,COc1cccn(C(C)C(=O)NC2CCCC2)c1=O (stereo unspecified),10.4%
22,CCS(=O)(=O)c1ccc2c(c1)OCCCO2,-4.006%
23,Cc1nc(N2CCN(C(=O)c3cccs3)CC2)cc(-n2cccc2)n1,0.4402%
24,CN(CCn1cccn1)S(=O)(=O)c1cccc(Cl)c1C#N,-13.18%
25,Cc1nc(-c2cnn(C)c2)nc2c1CN(C(=O)c1cccnc1)CC2,-2.218%
26,COCCn1cnnc1Cn1ccnc1-c1ccsc1,-0.8108%

row,SMILES,Percent Effect
1,Cn1nc2c(cc1=O)CN(CCCOc1ccc(C#N)cc1)CC2,-8.416%
2,Cc1noc2ncc(C(=O)N3CCCC(n4cccn4)C3)cc12 (stereo unspecified),-8.644%
3,COC(=O)C(c1cc(F)ccc1F)N(C)C(=O)c1cccnc1O (stereo unspecified),1.784%
4,CCOc1ncnc2c1CCN(S(=O)(=O)c1ccccc1)CC2,89.01%
5,Cc1cnn(CCNCC(=O)Nc2ccc(Cl)cn2)c1,6.715%
6,CCN(CC)S(=O)(=O)N1C[C@@H]2CC[C@H](C1)N(Cc1cscn1)C2=O,-30.66%
7,OC1(CN2CCCCC2)CCN(c2cccc(C(F)(F)F)n2)C1 (stereo unspecified),110.2%
8,COc1cc(C(=O)N(C)Cc2cc(C(=O)O)c(C)o2)cc(OC)c1OC,-0.7675%
9,O=C(C1CCCO1)N1CCC(Cn2cc(C3CCCC3)nn2)CC1 (stereo unspecified),-6.289%
10,CCOc1cccc2c1OCC(C(=O)NS(=O)(=O)c1ccc(C)s1)=C2,-6.763%
11,Cc1ccc(-c2cc(N)c(=O)n(CC(=O)NCC3CC3)n2)s1,-0.7868%
12,CCOc1cccc(CN2CCCC(Nc3ccc(F)cc3)C2)c1O (stereo unspecified),-11.06%
13,O=C(c1cc(-c2cn[nH]c2)nc2cc(F)ccc12)N1CCS(=O)(=O)CC1,-15.17%
14,CC(C)n1cnnc1CNC(=O)CCCOc1ccccc1Cl,-21.75%
15,CC(C)N1CCOC(CC(=O)N2CCCN(Cc3cccs3)CC2)C1 (stereo unspecified),115.9%
16,Cc1cccc(N2CCOCC3(C2)CN(c2cnn(C)c2)C(=O)CO3)n1.O=C(O)C(F)(F)F (stereo unspecified),85%
17,O=c1cc(N2CCc3ccccc3C2)cnn1CCC1CCOC1 (stereo unspecified),5.025%
18,Cc1cncnc1C1CCN(CC2CC2)CC1,99.03%
19,CCOC(=O)C1CCN(c2nccc(-n3nc(C)cc3C)n2)CC1,112.2%
20,O=C(c1cc[nH]n1)N1CCCC(c2cccc(-n3ccnc3)n2)C1 (stereo unspecified),-0.007784%
21,CC(C)NC(=O)CN(C)C(=O)c1c(Cl)c2ccccc2n1C,7.479%
22,COc1cccc(CNc2cc(C)nc(-c3ccncc3)n2)c1OC,-14.13%
23,Cc1cnc(N2C[C@H]3C[C@H](C(=O)N4CCN(C)CC4)N(C)[C@H]3C2)nc1.O=C(O)C(F)(F)F.O=C(O)C(F)(F)F.O=C(O)C(F)(F)F,1.417%
24,CC(C)c1csc(C2CCCN(C(=O)c3ccc(=O)n(C)n3)C2)n1 (stereo unspecified),-15.66%
25,CCC(=O)Nc1cc(Cl)ccc1C(=O)N(C)Cc1noc(CC)n1,-2.438%
